Data from PubChem BioAssay.
Active and inactive are the calls of the source.

Experiments:
[1] = tested on: Plasmodium falciparum Sir2 (PF13_0152, Sir2A); experiment: pfSir2 binders on small-molecule microarrays, primary screen, biochemical, small-molecule microarray, 635 nm fluorescence (AID 1098); details: small-molecule microarray binding, fluorescence 635 nm; higher = more signal;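 note: score merges spot fluorescence intensity with its signal-to-noise ratio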
[2] = small-molecule microarray binders of probe aDKK1, primary screen, biochemical, biotinylated probe, 635/667 nm fluorescence (AID 1099); details: higher = more signal;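 note: score merges 667nm spot fluorescence with signal to noise across triplicate slides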
[3] = small-molecule microarray binders of probe aCHRDL2, primary screen, biochemical, biotinylated probe, 635/667 nm fluorescence (AID 1100); details: higher = more signal
[4] = splicing luciferase reporter signal modulators, primary screen, spliceosome inhibition project, cell-based, HEK293, splice +/- reporter (AID 1101); details: luminescence, 24 h, higher = more signal, called active from +8 up or from −8 down;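 note: HEK293 cells carrying a splicing-competent luciferase reporter gene; test concentration not given here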
[5] = molecular target: Fibroblast growth factor 10 (Homo sapiens) (UniProt O15520); experiment: FGF10 binders on small-molecule microarrays, primary screen, biochemical, small-molecule microarray, 635 nm fluorescence (AID 1102); details: FGF10 binding, fluorescence 635 nm, higher = more signal
Chain of Fibroblast growth factor 10 (Homo sapiens) (O15520 whole entry, looked up): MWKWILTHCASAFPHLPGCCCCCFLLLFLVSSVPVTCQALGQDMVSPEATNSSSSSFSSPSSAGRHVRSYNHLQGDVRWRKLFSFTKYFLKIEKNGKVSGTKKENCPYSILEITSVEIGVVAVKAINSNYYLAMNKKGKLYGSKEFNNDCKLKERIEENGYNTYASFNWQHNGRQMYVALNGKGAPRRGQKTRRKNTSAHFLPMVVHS

[6] = tested on: glycogen synthase kinase-3 (GSK3A per assay name; protocol says GSK3B); experiment: GSK3 binders on small-molecule microarrays, primary screen, biochemical, small-molecule microarray, 635 nm fluorescence, GSK3A (AID 1103); details: small-molecule microarray binding, fluorescence 635 nm; higher = more signal; note: the record names both GSK3A and GSK3B
[7] = molecular target: Epidermal growth factor receptor (Homo sapiens) (UniProt P00533); experiment: EGFR binders on small-molecule microarrays, primary screen, biochemical, small-molecule microarray, 635 nm fluorescence (AID 1104); details: EGFR binding, higher = more signal;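 note: score merges 667 nm emission intensity with spot signal to noise over triplicate slides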
Chain of Epidermal growth factor receptor (Homo sapiens) (P00533 whole entry, looked up): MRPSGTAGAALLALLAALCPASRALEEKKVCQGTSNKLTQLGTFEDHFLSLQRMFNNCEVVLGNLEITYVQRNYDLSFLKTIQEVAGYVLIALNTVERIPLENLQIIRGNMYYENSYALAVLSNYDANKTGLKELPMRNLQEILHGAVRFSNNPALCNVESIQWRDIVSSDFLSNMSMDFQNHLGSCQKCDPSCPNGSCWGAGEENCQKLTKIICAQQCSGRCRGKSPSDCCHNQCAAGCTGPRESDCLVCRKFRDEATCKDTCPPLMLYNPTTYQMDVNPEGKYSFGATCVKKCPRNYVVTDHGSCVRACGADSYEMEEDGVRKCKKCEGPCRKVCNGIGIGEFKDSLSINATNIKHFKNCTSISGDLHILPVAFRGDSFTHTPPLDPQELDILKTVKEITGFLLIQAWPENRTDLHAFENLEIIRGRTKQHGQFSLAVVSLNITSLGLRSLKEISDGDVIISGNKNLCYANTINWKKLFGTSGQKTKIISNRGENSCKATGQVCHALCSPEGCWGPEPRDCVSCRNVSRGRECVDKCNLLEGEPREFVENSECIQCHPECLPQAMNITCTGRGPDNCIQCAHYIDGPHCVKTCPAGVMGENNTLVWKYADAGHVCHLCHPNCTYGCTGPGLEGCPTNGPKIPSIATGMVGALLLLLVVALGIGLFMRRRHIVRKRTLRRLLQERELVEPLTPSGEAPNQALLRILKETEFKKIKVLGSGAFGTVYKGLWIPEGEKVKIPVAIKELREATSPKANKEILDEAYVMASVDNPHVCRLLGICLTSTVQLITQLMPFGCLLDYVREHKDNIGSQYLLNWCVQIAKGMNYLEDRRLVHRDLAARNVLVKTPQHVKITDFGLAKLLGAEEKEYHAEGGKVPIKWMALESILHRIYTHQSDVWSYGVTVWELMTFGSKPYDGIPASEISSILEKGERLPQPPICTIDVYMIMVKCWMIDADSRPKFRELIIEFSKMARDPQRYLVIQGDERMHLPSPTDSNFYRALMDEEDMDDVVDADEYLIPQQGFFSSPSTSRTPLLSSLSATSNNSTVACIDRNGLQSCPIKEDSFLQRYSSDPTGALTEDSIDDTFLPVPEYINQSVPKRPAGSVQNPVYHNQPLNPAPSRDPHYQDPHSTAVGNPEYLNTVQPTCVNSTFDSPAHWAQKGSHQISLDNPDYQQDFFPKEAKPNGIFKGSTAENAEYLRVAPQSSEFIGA

[8] = molecular target: Follistatin-related protein 3 (Homo sapiens) (UniProt O95633); experiment: FSTL3 binders on small-molecule microarrays, primary screen, biochemical, small-molecule microarray, 635 nm fluorescence (AID 1105); details: FSTL3 binding, higher = more signal;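 note: score merges emission near 667 nm and signal to noise per printed spot across three slides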
Chain of Follistatin-related protein 3 (Homo sapiens) (O95633 whole entry, looked up): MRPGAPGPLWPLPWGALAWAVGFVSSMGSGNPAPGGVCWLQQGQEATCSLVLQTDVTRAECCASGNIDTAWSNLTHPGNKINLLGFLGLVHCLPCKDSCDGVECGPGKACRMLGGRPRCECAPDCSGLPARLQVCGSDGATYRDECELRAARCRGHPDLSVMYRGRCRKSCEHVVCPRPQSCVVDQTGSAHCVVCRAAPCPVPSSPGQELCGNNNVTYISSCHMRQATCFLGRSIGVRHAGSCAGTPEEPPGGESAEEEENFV

[9] = molecular target: Dickkopf-related protein 1 (Homo sapiens) (UniProt O94907); experiment: DKK1 binders on small-molecule microarrays, primary screen, biochemical, small-molecule microarray, 635 nm fluorescence scan (AID 1106); details: DKK1 binding, higher = more signal;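 note: score merges emission near 667 nm with signal to noise over three replicate slides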
Chain of Dickkopf-related protein 1 (Homo sapiens) (O94907 whole entry, looked up): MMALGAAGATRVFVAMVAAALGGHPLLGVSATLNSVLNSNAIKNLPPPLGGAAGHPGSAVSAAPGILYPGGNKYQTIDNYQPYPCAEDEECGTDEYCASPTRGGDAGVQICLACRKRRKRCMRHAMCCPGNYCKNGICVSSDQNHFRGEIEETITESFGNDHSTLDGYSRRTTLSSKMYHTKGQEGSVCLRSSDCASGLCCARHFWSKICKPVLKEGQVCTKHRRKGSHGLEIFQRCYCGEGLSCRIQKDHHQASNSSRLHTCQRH

[10] = tested on: Inhibin beta A chain (activin A); experiment: INHBA (activin A) binders on microarrays, primary screen, biochemical, small-molecule microarray, 635 nm fluorescence scan (AID 1107); details: small-molecule microarray binding, higher = more signal;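 note: mouse activin A protein probed at 4.33 µg/mL on printed slides; score merges bound-protein fluorescence near 667 nm with spot signal-to-noise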
[11] = tested on: Human papillomavirus type 1a protein E7 (residues 44-93); experiment: HPV1a E7 fragment binders on microarrays, primary screen, biochemical, small-molecule microarray, residues 44-93, 635 nm fluorescence (AID 1108); details: small-molecule microarray binding, fluorescence 635 nm; higher = more signal;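 note: E7 fragment applied at 1 µg/mL in TBST for 1 h at 4 C; score combines spot fluorescence with its signal to noise ratio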
[12] = modulators of HCV replicon luciferase signal, primary screen, HCV replication inhibitor project, Huh7 cells, luciferase reporter (AID 1109); details: 48 h, higher = more signal;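 note: huh7 hepatoma cells harbouring a luciferase neomycin HCV replicon reporter; luciferase luminescence as measure of HCV replicon replication; test concentration not given here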
[13] = molecular target: Left-right determination factor 2 (Homo sapiens) (UniProt O00292); experiment: LEFTY2 binders on small-molecule microarrays, primary screen, biochemical, small-molecule microarray, 635 nm fluorescence scan (AID 1110); details: LEFTY2 binding, higher = more signal
Chain of Left-right determination factor 2 (Homo sapiens) (O00292 whole entry, looked up): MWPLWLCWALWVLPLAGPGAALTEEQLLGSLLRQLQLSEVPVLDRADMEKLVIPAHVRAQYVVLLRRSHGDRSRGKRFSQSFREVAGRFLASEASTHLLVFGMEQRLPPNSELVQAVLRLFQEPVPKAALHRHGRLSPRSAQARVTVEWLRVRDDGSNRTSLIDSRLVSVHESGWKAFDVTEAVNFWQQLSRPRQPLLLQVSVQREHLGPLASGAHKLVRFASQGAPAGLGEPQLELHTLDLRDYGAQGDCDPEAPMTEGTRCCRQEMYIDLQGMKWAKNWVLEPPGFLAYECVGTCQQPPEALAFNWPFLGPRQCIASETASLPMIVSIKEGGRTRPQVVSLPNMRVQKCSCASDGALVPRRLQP

[14] = molecular target: Calmodulin-1 (Homo sapiens) (UniProt P0DP23); experiment: CALM1 binders on microarrays, EGTA buffer, profiling panel, biochemical, small-molecule microarray, Cy5-labelled CALM1 (AID 1111); details: Cy5-CALM1 binding fluorescence, higher = more signal;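 note: labelled calmodulin applied in Tris saline Tween buffer holding calcium plus EGTA and DTT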
[15] = molecular target: Calmodulin-1 (Homo sapiens) (UniProt P0DP23); experiment: calcium-bound CALM1 binders on microarrays, profiling panel, artefact control for SMM control-protein annotation, biochemical, small-molecule microarray, Cy5-labelled CALM1, plus calcium (AID 1112); details: Cy5-CALM1 binding fluorescence, higher = more signal;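 note: score merges spot fluorescence with signal to noise from triplicate slides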
[16] = small-molecule microarray binders of probe aWnt5a, primary screen, biochemical, biotinylated probe, 635/667 nm fluorescence (AID 1113); details: higher = more signal;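 note: score merges 667 nm fluorescence intensity with signal-to-noise per printed feature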
[17] = small-molecule microarray binders of probe aShh, primary screen, biochemical, biotinylated probe, 635/667 nm fluorescence (AID 1114); details: higher = more signal;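 note: probe is biotin-labelled aShh protein from a stem cell growth factor screen; measures binding of labelled protein to compounds printed on the slide; score merges feature fluorescence at 667 nm with signal-to-noise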
[18] = small-molecule microarray binders of probe aNog, primary screen, biochemical, biotinylated probe, 635/667 nm fluorescence (AID 1115); details: higher = more signal;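 note: probe is biotinylated aNog protein used at 0.15 µg/mL for 1 h at 4 C; z-score combines 667 nm fluorescence of each spot with its signal to noise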
[19] = molecular target: Torsin-1A-interacting protein 1 (Homo sapiens) (UniProt Q5JTV8); experiment: LAP1 binders from COS7 cell lysate, primary screen, small-molecule microarray, 635/667 nm fluorescence (AID 1116); details: COS7-hLAP1 lysate binding, 635 nm fluorescence, higher = more signal
Chain of Torsin-1A-interacting protein 1 (Homo sapiens) (Q5JTV8 whole entry, looked up): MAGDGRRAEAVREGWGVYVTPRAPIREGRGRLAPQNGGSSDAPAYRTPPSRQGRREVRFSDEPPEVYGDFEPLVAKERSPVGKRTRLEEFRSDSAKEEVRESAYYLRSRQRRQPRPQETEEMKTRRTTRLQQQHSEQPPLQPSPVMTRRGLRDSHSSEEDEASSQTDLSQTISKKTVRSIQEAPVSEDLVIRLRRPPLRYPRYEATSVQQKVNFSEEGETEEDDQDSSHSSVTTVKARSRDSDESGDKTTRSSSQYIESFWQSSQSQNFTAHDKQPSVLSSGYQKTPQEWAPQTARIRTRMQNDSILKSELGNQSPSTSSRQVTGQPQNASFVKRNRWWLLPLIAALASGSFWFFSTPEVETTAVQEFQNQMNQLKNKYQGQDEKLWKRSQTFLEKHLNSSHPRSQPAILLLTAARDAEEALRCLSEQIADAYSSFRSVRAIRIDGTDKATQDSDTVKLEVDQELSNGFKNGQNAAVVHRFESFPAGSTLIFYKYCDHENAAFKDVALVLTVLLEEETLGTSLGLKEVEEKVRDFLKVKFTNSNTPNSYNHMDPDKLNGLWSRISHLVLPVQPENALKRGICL

[20] = molecular target: Alpha-bungarotoxin (Bungarus multicinctus) (UniProt P60615); experiment: alpha-bungarotoxin binders on microarray, profiling panel, artefact control for SMM control protein annotation, biochemical, small-molecule microarray, Alexa647 label, 635/667 nm fluorescence (AID 1117); details: alpha-BTX-A647 binding fluorescence, higher = more signal
Chain of Alpha-bungarotoxin (Bungarus multicinctus) (P60615 whole entry, looked up): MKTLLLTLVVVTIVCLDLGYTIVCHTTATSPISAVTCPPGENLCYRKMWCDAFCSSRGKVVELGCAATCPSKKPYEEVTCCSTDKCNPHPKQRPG

Row | SMILES | composite z-score [1] | composite z-score [2] | composite z-score [3] | z-score [4] | composite z-score [5] | composite z-score [6] | composite z-score [7] | composite z-score [8] | composite z-score [9] | composite z-score [10] | composite z-score [11] | z-score [12] | composite z-score [13] | composite z-score [14] | composite z-score [15] | composite z-score [16] | composite z-score [17] | composite z-score [18] | composite z-score [19] | composite z-score [20]
1 | COc1ccc([Si](C)(C)[C@H]2[C@H](CCO)O[C@@]3(C(=O)N(Cc4cccc(N5CCOC5=O)c4)c4ccccc43)[C@@H]2C)cc1 | 1.17 | -0.165 | -0.339 | -0.91 (inactive) | 0.997 | 0.808 | 0.0733 | 0.493 | 0.581 | -0.419 | 1.1 | -4.39 | 0.118 | 1.4 | -0.207 | -0.101 | 0.0668 | -0.118 | -0.18 | 0.355
2 | CCN(CC)c1ccc(N2CC=CC34O[C@@H]5/C=C\CCCOC(=O)C5[C@H]3C(=O)N(CCCCCCO)[C@@H]4C2=O)cc1 (stereo not given in full) | 1.96 | -0.202 | 0.733 | -1.13 (inactive) | -0.983 | -0.521 | -1.4 | -0.76 | -1.82 | 0.751 | -0.117 | 0.444 | -1.76 | -1.18 | -1.05 | -0.139 | 0.147 | -0.0439 | 1.26 | -0.855
3 | CN(C)C(=O)[C@@]1(CCC(=O)OC(C)(C)C)N=C(c2ccc(OCCCO)cc2)O[C@H]1c1ccccc1N=[N+]=[N-] | 1.33 | 0.813 | 0.837 | 0.101 (inactive) | 1.46 | 0.253 | 0.334 | 1.4 | 0.648 | 0.707 | 1.54 | 1.58 | 0.494 | 1.61 | 0.727 | 0.0839 | 0.246 | 0.948 | 2.15 | 2.63
4 | Cc1ccccc1C(O)C1C=CC2C(=O)N(Cc3ccccc3)C(=O)C2N1n1cnnc1 (stereo not given) | 0.996 | 0.363 | 0.118 | -0.512 (inactive) | 0.517 | 0.644 | -0.126 | 0.834 | 0.189 | 0.837 | 1.29 | -0.364 | -0.305 | 0.0712 | -0.535 | 0.0388 | 0.108 | 0.2 | 0.542 | 0.611
5 | COCCOC(=O)N1C(=O)[C@@]2(c3cc(C#Cc4ccc(OC)cc4)ccc31)[C@H](C(N)=O)[C@H]1C(=O)O[C@H](c3ccccc3)[C@H](c3ccccc3)N1[C@@H]2c1ccc(OCCO)cc1 | 1.43 | -0.178 | -0.13 | -0.853 (inactive) | 1.42 | 1.33 | 0.769 | 1.34 | 0.631 | 0.343 | 1.42 | -2.25 | 0.746 | 0.894 | -0.454 | -0.0512 | -0.12 | 0.492 | 1.09 | 1.5
6 | O=C1O[C@@H](c2ccccc2)[C@@H](c2ccccc2)N2[C@@H](c3ccc(O)cc3)[C@]3(C(=O)Nc4ccc(C#CC5(O)CCCCCC5)cc43)[C@@H](C(=O)N3CCN(c4ncccn4)CC3)[C@H]12 | 0.479 | -0.125 | -0.127 | -0.453 (inactive) | 0.74 | 0.709 | -0.0042 | 0.639 | 0.226 | -0.293 | 1.4 | -0.843 | 0.114 | 1.03 | 0.137 | -0.0721 | 0.255 | 0.146 | 1.18 | 1.21
